Structures are written as SMILES. Structures can show the parent of a compound that is named as a salt.

For the test, the system named is PBMC-derived induced microglia-like cells (piMGLC). The test can be described thus: synaptosome phagocytic index relative to DMSO control (fraction of DMSO); higher = more phagocytosis. The following applies: concentration: 10 uM (2 uM for compounds listed in Table S2); pretreatment time: 24 h; assay time: 3 h. As to the method:
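PBMC-derived induced microglia-like cells (piMGLCs) in 96-well plates were pretreated for 24 h with CNS-penetrant library compounds (MedChemExpress HY-L028), mostly at 10 uM; Table S2 lists 9 compounds at 2 uM. pHrodo-Red-labelled human iPSC-neuron synaptosomes (3 ug/well) were then added for 3 h, and cells were fixed and imaged by confocal microscopy. Phagocytic index (synaptosome area / cell count, CellProfiler) is a mean over 3 replicate wells on different plates, normalized to the DMSO control. Compounds leaving <10% of DMSO cell count were marked toxic and given no value.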
For the compound `C[C@@H](c1ncncc1F)[C@](O)(Cn1cncn1)c1ccc(F)cc1F` [Voriconazole], the synaptosome phagocytic index stood at 0.893.
`CCc1cc(C(N)=S)ccn1` [Ethionamide]: the synaptosome phagocytic index was found to be 0.996.
For `CN(C)c1ncc(/C=C/c2nc3ccc(OCCF)cc3o2)s1`, the synaptosome phagocytic index was found to be 0.356.
Under `O=C(c1ccccc1)c1ccc2n1CCC2C(=O)O` (stereo not given) [Ketorolac_(tromethamine_salt)] stands 0.874.
For the compound `COc1cc(/C=C/C(=O)NCCn2c(C)cc3ccccc32)cc(OC)c1OC`, the synaptosome phagocytic index is 0.832.
In the case of `CC(C(=O)O)c1ccc(-c2ccccc2)c(F)c1` (stereo not given) [Flurbiprofen], the synaptosome phagocytic index stood at 0.64.
To `CN(C/C=C/C#CC(C)(C)C)Cc1cccc2ccccc12` [Terbinafine] belongs 0.502; to `NS(=O)(=O)Cc1noc2ccccc12` [Zonisamide], 0.742; to `CCC(C)n1ncn(-c2ccc(N3CCN(c4ccc(OCC5COC(Cn6cncn6)(c6ccc(Cl)cc6Cl)O5)cc4)CC3)cc2)c1=O` (stereo not given) [Itraconazole], 0.377.
To `CCOC(=O)C1=C(C)NC(C)=C(C(=O)OC)C1c1cccc(Cl)c1Cl` (stereo not given) [Felodipine] belongs 1.04; to `CCCCOc1ccc(C(=O)CCN2CCCCC2)cc1` [Dyclonine_(hydrochloride)], 0.68; to `CCc1nn(CCCN2CCN(c3cccc(Cl)c3)CC2)c(=O)n1CCOc1ccccc1` [Nefazodone_(hydrochloride)], 1.37.
On to `CS(=O)(=O)CCNCc1ccc(-c2ccc3ncnc(Nc4ccc(OCc5cccc(F)c5)c(Cl)c4)c3c2)o1` [Lapatinib], for which the synaptosome phagocytic index amounted to 0.0755.
As for `CC(=O)[C@H]1CC[C@H]2[C@@H]3CC=C4C[C@@H](OS(=O)(=O)O)CC[C@]4(C)[C@H]3CC[C@]12C` [Pregnenolone_monosulfate], the synaptosome phagocytic index was 0.895.
To `CCn1ncc2c(NC3CCOCC3)c(-c3nnc(Cc4sc(C)nc4C)o3)cnc21` belongs 0.266; to `O=c1c(-c2ccc(O)cc2)coc2cc(O)cc(O)c12` [Genistein], 0.792; to `Nc1nc(Cl)nc2c1ncn2[C@H]1C[C@H](O)[C@@H](CO)O1` [Cladribine], 1.1.
Consider `NC(=O)N1c2ccccc2C=Cc2ccccc21` [Carbamazepine], for which the synaptosome phagocytic index was 0.865.
On to `C[C@H]1COCCN1c1nc(-c2cnc(N)cc2C(F)F)nc(N2CCOCC2)n1`, for which the synaptosome phagocytic index turned out to be 0.366.
Take `Cc1cn([C@H]2C=C[C@@H](CO)O2)c(=O)[nH]c1=O` [Stavudine]: the synaptosome phagocytic index was determined as 0.555.
For the compound `CN1CCN(c2cc(-c3ccncc3)c(-c3ccc4ccccc4c3)nn2)CC1`, the synaptosome phagocytic index was 0.903.
Take `Clc1cccc(CN=C2Nc3ccccc3NC23CCNCC3)c1` [Liproxstatin-1]: the synaptosome phagocytic index came out at 1.31.
Regarding `Cc1cnc(NC(=O)C2=C(O)c3ccccc3S(=O)(=O)N2C)s1` [Meloxicam], the synaptosome phagocytic index turned out to be 0.731.
As to `CC(=O)OCC(=O)[C@@]1(O)[C@H](C)C[C@H]2[C@@H]3CCC4=CC(=O)C=C[C@]4(C)[C@@]3(F)[C@@H](O)C[C@@]21C` [Dexamethasone_acetate], the synaptosome phagocytic index came out at 0.776.
`COC(=O)N[C@H](C(=O)N[C@@H](Cc1ccccc1)[C@@H](O)CN(Cc1ccc(-c2ccccn2)cc1)NC(=O)[C@@H](NC(=O)OC)C(C)(C)C)C(C)(C)C` [Atazanavir_(sulfate)]: the synaptosome phagocytic index stood at 0.81.
Take `COC[C@@H](c1ccc(C(F)(F)F)cc1)N1CCN(C2(C)CCN(C(=O)c3c(C)ncnc3C)CC2)C[C@@H]1C` [Vicriviroc_(maleate)]: the synaptosome phagocytic index amounted to 0.947.
For `CO[C@H]1C[C@@H]2CC[C@@H](C)[C@@](O)(O2)C(=O)C(=O)N2CCCC[C@H]2C(=O)O[C@H]([C@H](C)C[C@@H]2CC[C@@H](O)[C@H](OC)C2)CC(=O)[C@H](C)/C=C(\C)[C@@H](O)[C@@H](OC)C(=O)[C@H](C)C[C@H](C)/C=C/C=C/C=C/1C` [Rapamycin], the synaptosome phagocytic index was 0.285.
Under `Nc1nnc(-c2cccc(Cl)c2Cl)c(N)n1` [Lamotrigine] stands 1.3; under `CCOC(=O)C1=CCCC[C@H]1S(=O)(=O)Nc1ccc(F)cc1Cl` [Resatorvid], 0.156.
Consider `CCCc1nc(C)c2c(O)nc(-c3cc(S(=O)(=O)N4CCN(CC)CC4)ccc3OCC)nn12` [Vardenafil_(hydrochloride)], for which the synaptosome phagocytic index stood at 1.16.
For the compound `CO[C@H]1C(=O)[C@]2(C)[C@@H](OC)C[C@H]3OC[C@@]3(OC(C)=O)[C@H]2[C@H](OC(=O)c2ccccc2)[C@]2(O)C[C@H](OC(=O)[C@H](O)[C@@H](NC(=O)OC(C)(C)C)c3ccccc3)C(C)=C1C2(C)C` [Cabazitaxel], the synaptosome phagocytic index is 0.833.
Under `COc1ccc(-c2c(C)nn3c(C(F)(F)F)cc(C)nc23)c(F)c1F` stands 0.98.
Consider `CC1COc2c(N3CCN(C)CC3)c(F)cc3c(=O)c(C(=O)O)cn1c23` (stereo not given) [Ofloxacin], for which the synaptosome phagocytic index worked out at 1.05.
On to `OCCOCCN1CCN(C2=Nc3ccccc3Sc3ccccc32)CC1` [Quetiapine], for which the synaptosome phagocytic index is 0.906.
Under `COc1ccc2c(c1)c(CC(=O)O)c(C)n2C(=O)c1ccc(Cl)cc1` [Indomethacin] stands 1.22; under `CCN(CC)CC(=O)Nc1c(C)cccc1C` [Lidocaine], 0.907.
Turning to `CCN1CCN(Cc2ccc(Nc3ncc(F)c(-c4cc(F)c5nc(C)n(C(C)C)c5c4)n3)nc2)CC1` [Abemaciclib], the synaptosome phagocytic index amounted to 0.228.
Consider `C[N+](C)(C)CCOP(=O)([O-])OC[C@H](O)CO` [sn-Glycero-3-phosphocholine], for which the synaptosome phagocytic index came out at 0.483.
On to `COC(=O)C1=C(C)NC(C)=C(C(=O)OCCN(C)Cc2ccccc2)C1c1cccc([N+](=O)[O-])c1` (stereo not given) [Nicardipine_(hydrochloride)], for which the synaptosome phagocytic index came out at 0.627.
Turning to `O=c1ncn2nc(Sc3ccc(F)cc3F)ccc2c1-c1c(Cl)cccc1Cl` [Neflamapimod], the synaptosome phagocytic index is 0.984.

For the origin of these results see the supplement of paper PMC12339681.
